GRP78 ERSR act – inducers of ER stress response in human glioma cells; Potency, µM, inactives show at the top dose activation, actives largely listed as activators; 420,000 tested, 0.02% active; AID 602332; U87-MG GRP78 promoter luciferase reporter, 16 h; note: potency is the fitted concentration of half-maximal effect; series mostly up to about 76 µM; % of control where 0% means no effect; nearly all actives have a fitted effect of over 35% in size
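Stably transfected U87-MG human glioma cells carrying a GRP78-based luminescent sensor were seeded at 1000 cells/well, pin-dosed with compounds and incubated 16 h. Luciferase reagent was then added, and end-point luminescence was read after 10 min at room temperature.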
Nrf2 ARE act – activates Nrf2 signaling; AREc32 ARE-luciferase reporter (MCF7-derived line), luminescence, 24 h; Potency, µM (top dose mostly 46.1 µM), inactives show at the highest dose activation, hits mostly activators; 410,000 tested, 0.31% active; note: potency is the fitted concentration of half-maximal effect; % of control where 0% means no effect; nearly all actives have a fitted effect of over 65% in size
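Each well held 1000 AREc32 cells, which were incubated with compound for 24 hr at 37 deg C after overnight attachment, and ARE reporter activity was quantified by firefly luciferase luminescence.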
D3 ag – agonists of human D3 dopamine receptor | D3R DiscoveRx beta-arrestin cells, luminescence, 90 min | max activation, % | P35462 | 410,000 tested, 0.58% active; in the data active = max activation above about 30%; note: 0% is about no effect
Target sequence (P35462 whole entry, looked up): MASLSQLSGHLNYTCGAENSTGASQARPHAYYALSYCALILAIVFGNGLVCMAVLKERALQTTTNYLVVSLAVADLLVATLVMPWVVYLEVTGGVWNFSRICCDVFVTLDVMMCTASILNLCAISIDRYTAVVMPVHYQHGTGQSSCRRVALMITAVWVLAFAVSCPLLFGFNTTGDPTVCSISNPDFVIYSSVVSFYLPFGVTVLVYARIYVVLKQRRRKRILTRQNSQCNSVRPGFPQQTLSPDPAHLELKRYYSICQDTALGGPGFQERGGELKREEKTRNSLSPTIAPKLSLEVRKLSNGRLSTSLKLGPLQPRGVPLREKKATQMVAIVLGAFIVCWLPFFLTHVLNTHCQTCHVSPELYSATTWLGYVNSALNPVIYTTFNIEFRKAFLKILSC
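Agonist mode: compounds and dopamine controls were applied to plated cells for 90 min at 37 degrees C after an overnight attachment at 1500 cells/well. Luminescent read-out followed 30 - 60 minutes at room temperature with DiscoveRx detection reagent.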
DRD3 antagonist – blocks the human D3 dopamine receptor; P35462; D3R cells, DiscoveRx beta-arrestin luminescence, antagonist mode; active compounds read low; max response, negative = inhibition, %; 360,000 tested, 2.5% active; AID 652054; in the data active = max response below about -50%; inconclusive = no clear call, values can overlap the other calls; note: % is set by controls: 0 for no effect and ±100 for the full control effect
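Cells plated overnight at 1500 cells/well, then exposed to library compounds with dopamine controls for 90 minutes at 37 degrees C. DiscoveRx reagent added for 30–60 minutes at room temperature; luminescence read, quantitative HTS format.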
Active calls of the source: *; u = inconclusive; x = not tested or not shown. Most compounds without a hit are left out; they make up all but 3% or so of the library. Unless noted, calls come from the whole dose curve; as a rule, active = well fitted curve in the direction sought with a large enough effect; inconclusive = small, poorly fitted or top-dose-only effect, or another doubt; inactive = no such curve, though single readings can be large; an effect the other way counts as inactive or inconclusive.

SMILES | GRP78 ERSR act | Nrf2 ARE act | D3 ag | DRD3 antagonist
CN1CCN(CCCC(=O)c2ccc(C3CCCC3)cc2)CC1 | -1% | 15% | -42 | -55*
COc1ccc(S(=O)(=O)Oc2ccc3ccccc3c2)cc1 | 1% | 3% | -9 | -12
Cc1ccc(-c2nn(C)c(=O)c3ccccc23)cc1CO | 2% | 3% | -2 | -50*
COc1cccc(/C=C2\SC(=O)N(CCC(=O)NNC(=O)c3ccccc3Cl)C2=O)c1 | 0% | 0% | 57* | 16
Cc1ccc(C(C)C)c(OCCCn2c(=O)oc3ccccc32)c1 | -5% | -1% | 4 | x
COc1ccc(OC)c(/C(O)=C/C(=O)C(=O)Nc2cc(C)ccc2OC)c1 | 0% | 2% | -5 | -57*
Fc1ccc(NC(=S)NC2CC3CCCC(C2)N3Cc2cccs2)cc1 (configuration not stated) | -1% | 3% | -16 | -54*
O=C(NCCN1CCN(c2ccccc2F)CC1)c1cccn2c(=O)c3ccccc3nc12 | -1% | 1% | -17 | -50*
O=c1[nH]c2cc([N+](=O)[O-])ccc2c2cc(Br)ccc12 | -2% | 3.2µM* | 4 | -11
O=C(OCC1OC(OC(=O)c2cc(O)c(O)c(OC(=O)c3cc(O)c(O)c(O)c3)c2)[C@@H](OC(=O)c2cc(O)c(O)c(OC(=O)c3cc(O)c(O)c(O)c3)c2)C(OC(=O)c2cc(O)c(O)c(OC(=O)c3cc(O)c(O)c(O)c3)c2)C1OC(=O)c1cc(O)c(O)c(OC(=O)c2cc(O)c(O)c(O)c2)c1)c1cc(O)c(O)c(OC(=O)c2cc(O)c(O)c(O)c2)c1 (some centres not stated) | -12% | x | x | x
O=C(/C=C/c1ccccc1)NC(NC(=S)Nc1cccc(O)c1)C(Cl)(Cl)Cl (configuration not stated) | 0% | 16% | -12 | -62*
Cc1ccc(OCc2cc(=O)n3c4c(sc3n2)CCCC4)c(C)c1 | -4% | 0% | 0 | x
Cc1c(C(=O)N2CCCC(C)C2)sc2ncnc(NCCN3CCCCC3)c12 (configuration not stated) | -6% | x | x | x
Cc1ncc2c(c1CNS(=O)(=O)N(C)C)CCN(C(=O)/C=C/c1ccccc1F)C2 | -2% | x | x | x
CC(CN1CCCCC1)NC(=O)c1cc(-c2ccccn2)nc2ccc(Cl)cc12 (configuration not stated) | -2% | 0% | -18 | -2
O=C(OCCCN1CCCC1)C1(c2ccccc2)CCCC1 | -2% | 0% | -1 | -54*
COCC(=O)N1CCCC(C)(C(=O)Nc2cccc(Oc3ccccc3)c2)C1 (configuration not stated) | -3% | 1% | 49* | -20
CCc1ccc2[nH]c(=O)c(CN(Cc3cccnc3)Cc3nnnn3Cc3ccccc3)cc2c1 | -1% | x | x | x
O=C(Nc1ccccc1)N1CCN(c2nc(-c3ccccc3)ns2)CC1 | 4% | 2% | 36* | 11
O=C(Cc1ccc(F)cc1)N1CCC(CC2CC(c3cccc(Br)c3)=NO2)(C(=O)NCC2CCCCC2)CC1 (configuration not stated) | -6% | 0% | -30 | -51*
NC(=O)NC(CC(=O)NCCCc1ccccc1)c1ccc(Cl)cc1 (configuration not stated) | -8% | 0% | -24 | -55*
COc1ccc([N+](=O)[O-])cc1NCc1cccc([N+](=O)[O-])c1 | -2% | 23% | -10 | -53*
CCN1CCN(c2nc(Nc3ccc(C)c(C)c3)nc(N)c2[N+](=O)[O-])CC1 | -2% | 1% | -39 | -83*
Cc1ccc2nsnc2c1NC(=S)NC(=O)c1ccco1 | -4% | 6.3µM* | -14 | 3
CC1CCCN(C(=O)c2ccc(CSc3nc4ccncc4n3Cc3ccccc3)cc2)C1 (configuration not stated) | 0% | -1% | -8 | x
SMILES | GRP78 ERSR act | Nrf2 ARE act | D3 ag | DRD3 antagonist
CC1CCN(CCC(=O)Nc2ccc(Cl)cc2)CC1 | -4% | 0% | -15 | -64*
COc1ccc(-n2c(=O)c3ccccc3n(Cc3ccccc3C)c2=O)c(OC)c1 | -4% | 1% | -4 | x
O=C(NCCCN1CCOCC1)NC12CC3CC(CC(C3)C1)C2 | -2% | -1% | -2 | -8
CCOc1ccccc1C(=O)NCCN1CCC(n2c(=O)[nH]c3ccccc32)CC1 | x | 5% | -14 | -29
Cc1ccc(OCCSc2nc3ccccc3n2CCC(=O)O)c(C(C)C)c1 | -4% | -1% | -4 | -52*
O=[N+]([O-])c1ccc(N/N=C/c2ccc(O)c(O)c2O)c(S(=O)(=O)N2CCOCC2)c1 | -1% | 5% | 1 | -24
O=C(NNc1nc2ccc(Cl)cc2s1)c1cc(-c2cccs2)nc2ccccc12 | -8% | -2% | 42* | 109
COc1cc(NC(=O)C2=C(C)OCCS2)c(Cl)cc1C(=O)NCCN(C)C | -10% | -1% | -11 | -52*
Cc1cc(C(=O)Nc2ccccc2-c2nc(CNC(=O)c3cc4ccccc4cn3)c(C)o2)c(C)o1 | -2% | x | x | x
C=CC1=C(C(=O)O)N2C(=O)[C@@H](NC(=O)/C(=N/OCC(=O)O)c3csc(N)n3)[C@H]2SC1 (stereo in doubt) | x | x | 1 | x
Cc1cccc(C)c1-n1nnnc1C(c1ccnc2ccccc12)N1CCN(C/C=C/c2ccccc2)CC1 (configuration not stated) | -3% | 0% | -14 | -116*
COC(=O)Cc1ccc(NC(=S)N2CCN(c3ccc(OC)cc3)CC2)cc1 | -2% | 0% | 4 | 6
COC(=O)c1ccc(CNC(=O)CNc2cc(C(F)(F)F)ccc2N2CCOCC2)cc1 | -3% | -1% | -9 | -57*
Cc1cc2c(cc1C)N[C@]1(C[C@H]3CCCC(=O)N4CC[C@@H](C1)[C@@H]34)C(=NCc1ccccc1)N2 | -1% | x | x | x
Cc1noc(C)c1C(=O)Nc1sc2c(c1C(N)=O)CCCCC2 | -1% | 2% | 47* | 23
COc1cc(OC)nc(NC(=S)NC(=O)c2ccccc2)n1 | 0% | 11µM* | -7 | 9
O=C(Nc1cccnc1Cl)c1ccc(Cl)c([N+](=O)[O-])c1 | -1% | 0% | 1 | 13
Cc1[nH]c(=O)[nH]c(=O)c1Sc1ccccc1[N+](=O)[O-] | -4% | -1% | -9 | -4
Cc1cc2oc(=O)cc(CN3CCOCC3)c2cc1C | 3% | 0% | -8 | 7
CCn1c(SCC(=O)NC)nnc1C(C)C | -5% | -1% | -3 | -52*
CC1(C)S[C@@H]2[C@H](NC(=O)[C@H](N)c3ccccc3)C(=O)N2[C@H]1C(=O)OCOC(=O)[C@@H]1N2C(=O)C[C@H]2S(=O)(=O)C1(C)C | x | x | -4 | x
O=C(O)c1ccc(NCc2cccnc2)c([N+](=O)[O-])c1 | 0% | 0% | -5 | -83*
COc1cc([N+](=O)[O-])cc(/C=N/N(CCC#N)C(C)=O)c1O | -8% | -1% | -12 | -59*
CN(C)CCCC1(c2ccc(F)cc2)OCc2cc(C#N)ccc21 (configuration not stated) | -2% | 1% | -72 | -59*
FC(F)(F)c1ccccc1Cc1c(-c2cccc(Cl)c2)nc2ccc(Cl)cn12 | 0% | 17% | 57* | -15
CCCCCCCCCCCCN1[C@@H](CC(=O)O)c2cc(C(F)(F)F)ccc2S1(=O)=O | 2% | 3% | 37* | 2
N#Cc1ccccc1NC(=O)CSC1=Nc2ccccc2C2CC=NN12 (configuration not stated) | -3% | 5% | -10 | -23
O=C(c1ccc2c3c(cccc13)CC2)C1CCCN(Cc2ccccn2)C1 (configuration not stated) | -1% | -1% | -33 | -51*
Oc1ccc(N=Nc2nc(-c3ccccc3)c(-c3ccccc3)[nH]2)cc1 | -4% | 0% | -9 | -53*
COc1ccc(C(CNC(=O)C(C)c2ccc3cc(OC)ccc3c2)N(C)C)cc1 (configuration not stated) | 1% | 3% | -12 | -76*

Assay outcomes as filed in PubChem.
